In the supplement of paper PMC10646978:
± gives the standard deviation.

How the values were obtained:
Settings in all cases: modulator concentration 10 µM
[1] = tested on: RAW-Dual (murine macrophage reporter line); assay: NF-kB reporter (SEAP) activity fold change vs agonist alone; higher = enhanced NF-kB activity
Outline: (§1)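 Overnight stimulation with a PRR agonist followed pre-incubation for 1 hour at 37 °C with compound at 10 μM final. This was done in RAW-Dual murine macrophage reporter cells seeded at 50 000 per well in 384-well plates. NF-κB (SEAP, QUANTI-Blue absorbance at 620 nm) and IRF (Lucia luciferase, QUANTI-Luc luminescence) were read from the supernatant. Each reporter's fold change relative to the mean agonist-only control on the same plate was averaged over replicate plates.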

[2] = tested on: RAW-Dual (murine macrophage reporter line); assay: IRF reporter (Lucia luciferase) activity fold change vs agonist alone; higher = enhanced IRF activity
Outline: as §1

[3] = tested on: RAW-Dual (murine macrophage reporter line); assay: viability score (confluency relative to resting cells, overnight) (fraction); higher = more viable, active = viable (0.7 or more)
Outline: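 In 384-well plates, RAW-Dual macrophages received compound at a final 10 μM overnight. Two confluency masks were then made with IncuCyte software from IncuCyte images of all imaged wells. The viability score is defined as confluency relative to resting cells. Passing the cutoff required both masks to lie above 70% of resting cells.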

[4] = agonist: CpG ODN 1826 0.5 ug/mL

| SMILES | NF-kB reporter [1, 4] | NF-kB reporter ([1]; agonist: LPS 0.1 ug/mL) | NF-kB reporter ([1]; agonist: MPLA […]) | IRF reporter ([2]; agonist: 3'3'-cGAMP 10 ug/mL) | IRF reporter ([2]; agonist: LPS 0.1 ug/mL) | IRF reporter ([2]; agonist: MPLA […]) | viability score [3] |
| --- | --- | --- | --- | --- | --- | --- | --- |
| CC(NCCc1c[nH]c2ccccc12)=C1C(=O)c2ccccc2C1=O | 0.972 ± 0.081 | 0.979 ± 0.11 | 1.15 ± 0.05 | 0.425 ± 0.027 | 0.989 ± 0.033 | 1.28 ± 0.11 | 0.991 (active) |
| CC(C)(C)SCC(O)Cn1c2ccc(Br)cc2c2cc(Br)ccc21 (configuration not stated) | 0.767 ± 0.06 | 0.846 ± 0.1 | 0.91 ± 0.098 | 0.844 ± 0.039 | 1.31 ± 0.079 | 1.4 ± 0.12 | 0.999 (active) |
| Brc1ccc2ncnc(NCc3cccnc3)c2c1 | 1.22 ± 0.069 | 1.31 ± 0.11 | 1.02 ± 0.04 | 0.329 ± 0.014 | 0.498 ± 0.047 | 0.641 ± 0.11 | 1 (active) |
| CN(C/C=C/C#CC(C)(C)C)Cc1cccc2ccccc12.Cl | 1.15 ± 0.054 | 0.905 ± 0.072 | 0.913 ± 0.049 | 1.07 ± 0.068 | 0.817 ± 0.14 | 0.885 ± 0.19 | 0.702 (active) |
| Cc1ccc(S(=O)(=O)N=C(Nc2ccc([N+](=O)[O-])cc2)c2ccccc2)cc1 | 1.06 ± 0.075 | 1.13 ± 0.074 | 0.928 ± 0.06 | 0.958 ± 0.032 | 1.39 ± 0.32 | 1.22 ± 0.16 | 1 (active) |
| COc1cc(C=NNC(=O)CSc2ccccn2)cc(Cl)c1O | 1.16 ± 0.073 | 1.02 ± 0.15 | 0.953 ± 0.026 | 1.04 ± 0.042 | 0.95 ± 0.12 | 0.94 ± 0.18 | 1 (active) |
| CCc1ccccc1Nc1nc(-c2sc(NC(C)=O)nc2C)cs1 | 0.65 ± 0.1 | 0.555 ± 0.052 | 0.582 ± 0.048 | 0.778 ± 0.028 | 1.3 ± 0.3 | 1.42 ± 0.26 | 0.536 (inactive) |
| CC1=C(CC(=O)O)c2cc(F)ccc2/C1=C\c1ccc(S(C)=O)cc1 (configuration not stated) | 0.984 ± 0.14 | 0.828 ± 0.061 | 1.13 ± 0.098 | 1.09 ± 0.051 | 1.23 ± 0.073 | 1.41 ± 0.13 | 1 (active) |
| COc1cc2c(cc1OC)C1C(=O)c3ccc4c(c3OC1CO2)CCC(C)(C)O4 (configuration not stated) | 0.91 ± 0.073 | 1.02 ± 0.075 | 1.67 ± 0.16 | 0.824 ± 0.026 | 1.52 ± 0.24 | 1.75 ± 0.36 | 1.02 (active) |
| CC(=O)N1CCC(C(=O)NCc2cccnc2-c2cnn(C)c2)CC1 | 1.02 ± 0.11 | 1.06 ± 0.11 | 0.903 ± 0.099 | 1.04 ± 0.095 | 1.18 ± 0.074 | 1.15 ± 0.25 | 0.995 (active) |
| CCOc1ccc(NC(=O)N2C3C=CCC2CC3)cc1 (configuration not stated) | 1.09 ± 0.42 | 0.941 ± 0.055 | 1.04 ± 0.075 | 0.943 ± 0.054 | 0.921 ± 0.13 | 1.1 ± 0.1 | 0.814 (active) |
| CN1CCC[C@@H]1CCO[C@](C)(c1ccccc1)c1ccc(Cl)cc1.O=C(O)/C=C/C(=O)O | 1.17 ± 0.29 | 1.01 ± 0.13 | 1.06 ± 0.1 | 0.526 ± 0.021 | 1.28 ± 0.17 | 1.63 ± 0.16 | 0.321 (inactive) |
| CCOC(=O)C1CCCN(S(=O)(=O)c2ccc(F)cc2)C1 (configuration not stated) | 1.07 ± 0.12 | 1.1 ± 0.11 | 0.97 ± 0.059 | 0.964 ± 0.06 | 1.3 ± 0.18 | 1.02 ± 0.3 | 0.983 (active) |
| O=C(Cc1ccc([N+](=O)[O-])cc1)NN=Cc1ccncc1 | 0.864 ± 0.26 | 1.08 ± 0.098 | 1.03 ± 0.16 | 0.964 ± 0.038 | 1.15 ± 0.18 | 1.44 ± 0.42 | 1 (active) |
| CC(=O)Nc1ccc2nc(NC(=O)c3ccco3)sc2c1 | 1.05 ± 0.083 | 1.03 ± 0.09 | 0.95 ± 0.072 | 0.827 ± 0.046 | 1.03 ± 0.069 | 0.744 ± 0.084 | 1 (active) |
| CC1(C)Cc2ccccc2C(=C(C#N)C#N)N1 | 1.01 ± 0.08 | 0.912 ± 0.068 | 1.06 ± 0.1 | 1.03 ± 0.041 | 1.33 ± 0.2 | 1.5 ± 0.34 | 1.01 (active) |
| CCN(CC)CCOC(=O)C(c1ccccc1)c1ccccc1 [Prestw-75] | 0.712 ± 0.11 | 1.14 ± 0.14 | 1.91 ± 0.9 | 1.2 ± 0.038 | 0.922 ± 0.09 | 1.09 ± 0.12 | 0.91 (active) |
| Oc1ccc(CN2CCOCC2)cc1 | 1.05 ± 0.17 | 1.08 ± 0.094 | 0.971 ± 0.09 | 0.939 ± 0.06 | 1.24 ± 0.14 | 1.25 ± 0.13 | 0.995 (active) |
| CN1CCN(CCCN2c3ccccc3Sc3ccc(Cl)cc32)CC1.O=C(O)/C=C\C(=O)O.O=C(O)/C=C\C(=O)O | 1.01 ± 0.049 | 1.14 ± 0.098 | 2.15 ± 0.15 | 0.14 ± 0.012 | 0.479 ± 0.12 | 0.435 ± 0.13 | 0.86 (active) |
| O=C(C=Cc1ccccc1)NC(NC(=S)Nc1ccc(Cl)cc1)C(Cl)(Cl)Cl (configuration not stated) | 1.16 ± 0.11 | 0.783 ± 0.11 | 5.38 ± 0.2 | 0.404 ± 0.07 | 0.804 ± 0.036 | 1.74 ± 0.19 | 0.166 (inactive) |
| Cc1cc(C(=O)NCc2sc(-c3ccccc3Cl)nc2C)c(C)o1 | 0.883 ± 0.039 | 1 ± 0.081 | 1.09 ± 0.061 | 0.98 ± 0.047 | 1.11 ± 0.25 | 1.27 ± 0.44 | 0.984 (active) |
| CCC(=O)Nc1ccc(N2CCCCC2)c(Cl)c1 | 1.1 ± 0.23 | 1.14 ± 0.091 | 1.04 ± 0.1 | 0.773 ± 0.026 | 1.41 ± 0.18 | 1.38 ± 0.28 | 0.992 (active) |
| O=C(NCCN1CCOCC1)c1cc2nc(-c3ccccc3)cc(C(F)(F)F)n2n1 | 0.898 ± 0.078 | 1.06 ± 0.091 | 0.933 ± 0.061 | 0.607 ± 0.033 | 1.09 ± 0.098 | 1.01 ± 0.09 | 1 (active) |
| CCN(CC)c1ccc(C=NNC(=O)c2ccccc2I)c(O)c1 | 1.35 ± 0.13 | 0.997 ± 0.069 | 1.26 ± 0.076 | 0.436 ± 0.036 | 1.08 ± 0.11 | 1.09 ± 0.13 | 0.926 (active) |
| O=C(Oc1ccc(C=Nc2ccc([N+](=O)[O-])cc2)cc1)c1ccccc1 | 0.769 ± 0.061 | 0.967 ± 0.089 | 0.978 ± 0.056 | 0.713 ± 0.025 | 0.985 ± 0.12 | 1.12 ± 0.29 | 0.998 (active) |
| O=C(Nc1ccc([N+](=O)[O-])cc1Cl)c1cc(Cl)ccc1O [Prestw-40] | 1.12 ± 0.28 | 0.92 ± 0.052 | 0.938 ± 0.068 | 0.873 ± 0.064 | 1.12 ± 0.24 | 0.832 ± 0.13 | 1.01 (active) |
